Screening data as filed in PubChem BioAssay.
FH mod: Identification of activators of human fumarate hydratase by quantitative high-throughput screening; AID 1347055, 2019; Potency, µM (titrated, usually from 79.9 µM), inactives show at the highest dose activity change, negative = inhibition, actives largely listed as inhibitors; FH coupled MDH/diaphorase resazurin fluorescence, 15 min; 54,000 compounds, 0.22% hits; further: on the % scale 0 is the no-effect control and ±100 the full control effect; the screen sought activators but most active calls are inhibition curves; nearly all actives have a fitted effect of over 45% in size
Target sequence (P07954 whole entry, looked up): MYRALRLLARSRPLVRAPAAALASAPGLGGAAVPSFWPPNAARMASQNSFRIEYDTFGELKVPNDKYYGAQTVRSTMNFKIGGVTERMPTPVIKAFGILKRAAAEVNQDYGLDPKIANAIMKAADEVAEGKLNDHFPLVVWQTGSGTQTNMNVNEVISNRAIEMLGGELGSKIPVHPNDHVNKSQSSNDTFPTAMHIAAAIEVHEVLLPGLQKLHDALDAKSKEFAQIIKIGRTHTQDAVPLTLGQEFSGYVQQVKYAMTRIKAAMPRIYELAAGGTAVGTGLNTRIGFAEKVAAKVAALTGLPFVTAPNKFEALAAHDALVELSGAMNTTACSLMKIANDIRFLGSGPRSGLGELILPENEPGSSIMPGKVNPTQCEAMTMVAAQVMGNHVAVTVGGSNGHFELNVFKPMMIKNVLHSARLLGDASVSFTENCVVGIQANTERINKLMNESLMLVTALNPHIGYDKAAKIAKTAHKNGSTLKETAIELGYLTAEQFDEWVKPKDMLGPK
HTT prom inh: inhibits huntingtin promoter activity; 48,000 compounds, 0.93% hits; Potency, µM (series often up to 57.5 µM), without a hit: top-dose activity change, negative = inhibition, actives largely listed as inhibitors; HEK293 HTT promoter firefly luciferase reporter, 24 h; further: nearly all actives have a fitted effect of over 50% in size
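Luminescence was read after Dual-Glo reagent and a 10 min room-temperature incubation. Values were normalized to vehicle (0% activity) and zero RLU (-100% activity). Reporter HEK293 cells had been exposed to compounds (up to 57.5 uM final) for 24 h.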
NTMT1 inhibitor: inhibitors of human N-terminal methyltransferase NTMT1; Q9BV86; NTMT1 MTase-Glo SAH luminescence, purified enzyme; Potency, µM (top dose mostly 114 µM), inactives show at the top dose activity change, negative = inhibition, most hits filed as inhibitors; 59,000 compounds, 2.5% hits;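 further: plate controls were DMSO vehicle for no effect and no enzyme for full effect; nearly all actives have a fitted effect of over 65% in size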
HTT-AS promoter: HTT-AS promoter activation. HEK293 HTT-AS promoter firefly luciferase reporter, 24 h; response scale: percent change from vehicle, -100% = no light. Potency, µM (top dose mostly 57.5 µM), without a hit: at the highest dose activity change, positive = activation, usual class: activators. 48,000 compounds, 0.24% hits; further: nearly all actives have a fitted effect of over 55% in size
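Firefly luciferase readout (Dual-Glo, 10 min RT) after 24 h, 37 °C compound exposure (final up to 57.5 uM) of HEK293 reporter cells cultured 24 h beforehand; PTC124 at 50 uM final as control inhibitor; activity scaled vehicle 0%, zero RLU -100%.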
* marks the source's active call; other numbers are inactive results; ? = inconclusive; · = not tested or not shown; ! = not confirmed by another sample; [ ] = another dose, or the depositor's remark. Rows were chosen to be rich in hits. Some 2.6% of all compounds tested hit in one or more screens of this group. The call rests on the fitted dose curve; in most records, active means well fitted curve in the direction sought with a large enough effect; inconclusive means small, poorly fitted or top-dose-only effect, or another doubt; inactive means no such curve, though single readings can be large; an effect the other way counts as inactive or inconclusive. Potency means the concentration at half of the fitted maximal effect.

SMILES	FH mod	HTT prom inh	NTMT1 inhibitor	HTT-AS promoter
Cc1cncc2cccc(S(=O)(=O)N3CCCNC[C@@H]3C)c12	0%	·	79µM*	·
COc1cccc(Cn2cnc3c2c(=O)n(C)c(=O)n3C)c1	3%	14µM*	26%	-51%
Cc1ccc(S(=O)(=O)Nc2cccc3cccnc23)c([N+](=O)[O-])c1	·	·	11%	·
Cc1cccc(NC(=O)c2sc3nc(-c4cc5ccc(O)cc5oc4=O)[nH]c(=O)c3c2C)c1	?	-14%	7.1µM*	-21%
O=C(Cc1ccc(Cl)c(Cl)c1)Nc1ccc([S+](=O)([O-])Nc2ccc([N+](=O)[O-])cc2)cc1	·	·	-5%[57.5 µM]	·
Cc1ccc(NCc2cccn2-c2nnc(N3CCC(C(=O)NCc4ccc(OC(C)C)cc4)CC3)s2)cc1	-15%	28µM*	18%	-43%
Cc1cc2n(n1)CCC(=O)N2Cc1ccc(C(=O)Nc2cccc(C(F)(F)F)c2)cc1	-5%	-15%	-19%	-29%
CCCCCOc1ccc(-c2cc(-c3ccc(C(=O)N[C@H]4C[C@@H](O)[C@@H](O)NC(=O)C5[C@@H](O)[C@@H](C)CN5C(=O)C([C@H](O)CC(N)=O)NC(=O)C([C@H](O)[C@@H](O)c5ccc(O)c(OS(=O)(=O)O)c5)NC(=O)C5C[C@@H](O)CN5C(=O)C([C@@H](C)O)NC4=O)cc3)no2)cc1 (some centres not stated)	-5%[53.3 µM]	·	1%[29.8 µM]	·
COc1ccc(C2Nc3ccccc3C(=O)N2Cc2ccccn2)cc1COc1c(C)cccc1C (configuration not stated)	·	·	6%	·
CNCc1ccccc1	-1%[53.3 µM]	9%	56µM*	-3%
CC(C)(C)N=Cc1c(-c2ccccc2)no[n+]1[O-]	·	·	7%	·
CC(C)N(CCCNC(=O)Nc1ccc(C(C)(C)C)cc1)C[C@H]1O[C@@H](n2ccc3c(N)ncnc32)[C@H](O)[C@@H]1O	-2%	·	13%[12.6 µM]	·
Cc1cccc(N2CCN(C(=O)C3CCN(c4ncnc5c4nc4n5CCCCC4)CC3)CC2)c1C	?	?	5%	-34%
O=C(Cc1ccc(Cl)c(Cl)c1)Nc1ccc([S+](=O)([O-])Nc2nnc(-c3ccccn3)s2)cc1	·	·	79µM*	·
Nc1nc(Nc2ccc3c(c2)CCC(N2CCCC2)CC3)nn1-c1cc2c(nn1)-c1ccccc1CCC2 (configuration not stated)	-11%	·	40µM*	·
COC(=O)CCCn1c(-c2ccc(C)cc2)c(C)n2c3c(=O)n(C)c(=O)n(C)c3nc12	-19%	5%	-14%	-8%
Cc1c(Cl)cccc1NC(=O)c1cc2sccc2n1Cc1ccc(F)cc1	-11%	-30%	89µM*	-31%
CCC1C(=O)N(C)c2cnc(Nc3ccc(C(=O)NC4CCC(N5CCN(CC6CC6)CC5)CC4)cc3OC)nc2N1C(C)C (configuration not stated)	2%	·	?	·
Cc1noc2ncnc(NCCc3ccccc3)c12	4%	14µM*	11%	-61%
Cn1ncc(Cl)c1C1N=C(Nc2nc3ccccc3o2)NC2=C1C(=O)CCC2 (configuration not stated)	·	·	3%	·
COc1ccc(C(=O)N2CCN(c3nc4c(OC)cccc4s3)CC2)cc1OC	4%	28µM*	9%	-26%
Cn1nnnc1Sc1ncnc2scc(-c3ccc(Cl)cc3)c12	·	·	0%[57.5 µM]	·
O=C1c2ccccc2-c2nc3nnnn3nc21 (tested in a mixture with another compound)	0.89µM*	·	?	·
Cc1ccc(-c2c(C)n3c4c(=O)n(C)c(=O)n(C)c4nc3n2CCCO)cc1	-7%	10µM*	?	-62%
COc1cc(C2CC(=O)N(Cc3ccc(F)cc3)c3ccccc3S2)cc(OC)c1OC (configuration not stated)	-21%	14µM*	-29%	-62%
CCOC(=O)NCCCC(=O)NCCc1ccccc1	·	·	9%[29.8 µM]	·
CC(C)(Oc1ccc(-c2nc3cc(Cl)ccc3s2)cc1)C(=O)O	-2%	·	-4%[57.5 µM]	·
CCOc1ccc(CCNC(=O)CCCc2cc(-c3ccc(OCC)cc3)on2)cc1	1%	0.32µM*	-3%	-78%
COc1ccccc1C(=O)Nc1ccc(NC(=O)c2cccs2)cc1	?	?	5%	-29%
COc1ccc(NC(=O)c2[nH]c(C)c(C(C)=O)c2C)cc1S(=O)(=O)Nc1cccc(C#N)c1	·	·	13%	·
